Data from publication PMC5700166.
Residue numbers refer to the chain shown, from its start.

How the values were obtained:
Assay in all cases: protein-binding microarray (PBM); PBM: ~300 nM protein, 6 mM HEPES pH 7.8, 80 mM KCl, 0.5 mM EDTA, 0.5 mM EGTA, 6% glycerol, 35 ng/ul poly-dIdC, 1% milk, 1 h, room temperature; Ap Aiptasia and Nv Nematostella (sea anemones) / Co Capsaspora / Aq Amphimedon (sponge) / Dm Drosophila / Hu human; RHD is the Rel homology domain; high values mean tight binding
Settings in all cases: dsDNA, one strand shown
[1] = target: T1, GST-Ap-NF-kB RHD (Exaiptasia pallida (Aiptasia), UniProt A0A913YAJ5 2-422)
T1 sequence: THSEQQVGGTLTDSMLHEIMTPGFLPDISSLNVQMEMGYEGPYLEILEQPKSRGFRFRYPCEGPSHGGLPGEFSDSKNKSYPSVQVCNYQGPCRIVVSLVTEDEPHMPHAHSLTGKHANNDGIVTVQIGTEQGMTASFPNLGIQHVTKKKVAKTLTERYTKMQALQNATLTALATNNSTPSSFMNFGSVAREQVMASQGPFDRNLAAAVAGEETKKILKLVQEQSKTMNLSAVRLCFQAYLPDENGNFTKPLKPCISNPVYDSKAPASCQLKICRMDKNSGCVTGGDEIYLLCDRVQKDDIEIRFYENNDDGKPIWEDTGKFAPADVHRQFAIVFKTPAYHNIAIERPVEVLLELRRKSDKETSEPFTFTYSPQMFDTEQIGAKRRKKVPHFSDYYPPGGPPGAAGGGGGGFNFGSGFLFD

[2] = target: T2, GST-Nv-NF-kB (Cys allele) (Nematostella vectensis, UniProt E5G601 2-411)
T2 sequence: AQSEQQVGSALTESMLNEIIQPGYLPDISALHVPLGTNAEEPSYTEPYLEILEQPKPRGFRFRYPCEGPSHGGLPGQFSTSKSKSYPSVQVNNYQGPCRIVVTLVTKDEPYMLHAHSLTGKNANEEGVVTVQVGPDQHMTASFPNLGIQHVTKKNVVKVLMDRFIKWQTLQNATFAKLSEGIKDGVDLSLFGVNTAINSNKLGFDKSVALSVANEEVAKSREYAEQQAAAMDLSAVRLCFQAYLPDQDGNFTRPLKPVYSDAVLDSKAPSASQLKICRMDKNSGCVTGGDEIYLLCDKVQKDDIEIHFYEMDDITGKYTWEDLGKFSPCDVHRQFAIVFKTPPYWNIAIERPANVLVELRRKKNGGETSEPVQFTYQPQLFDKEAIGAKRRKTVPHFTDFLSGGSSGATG

[3] = target: T3, GST-Nv-NF-kB (Ser allele) (Nematostella vectensis, UniProt A7UNT2 2-411)
T3 sequence: T2 sequence with Q21R, C66S, S207N, E215Q, V217A, E225K, A268E, D399E

[4] = target: T4, GST-Co-NF-kB (Capsaspora owczarzaki, UniProt F1ARL5 200-546)
T4 sequence: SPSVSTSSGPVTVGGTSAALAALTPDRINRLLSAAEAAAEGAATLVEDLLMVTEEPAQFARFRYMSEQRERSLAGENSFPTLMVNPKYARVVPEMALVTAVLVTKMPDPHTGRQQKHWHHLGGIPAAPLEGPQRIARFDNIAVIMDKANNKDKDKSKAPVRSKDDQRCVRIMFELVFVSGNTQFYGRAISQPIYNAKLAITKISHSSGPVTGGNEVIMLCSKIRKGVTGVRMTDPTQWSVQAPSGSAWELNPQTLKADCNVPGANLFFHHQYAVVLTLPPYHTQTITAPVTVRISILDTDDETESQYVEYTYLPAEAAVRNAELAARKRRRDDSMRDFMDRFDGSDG

[5] = target: T5, GST-Dm-Relish (Drosophila melanogaster, UniProt Q94527 99-473)
T5 sequence: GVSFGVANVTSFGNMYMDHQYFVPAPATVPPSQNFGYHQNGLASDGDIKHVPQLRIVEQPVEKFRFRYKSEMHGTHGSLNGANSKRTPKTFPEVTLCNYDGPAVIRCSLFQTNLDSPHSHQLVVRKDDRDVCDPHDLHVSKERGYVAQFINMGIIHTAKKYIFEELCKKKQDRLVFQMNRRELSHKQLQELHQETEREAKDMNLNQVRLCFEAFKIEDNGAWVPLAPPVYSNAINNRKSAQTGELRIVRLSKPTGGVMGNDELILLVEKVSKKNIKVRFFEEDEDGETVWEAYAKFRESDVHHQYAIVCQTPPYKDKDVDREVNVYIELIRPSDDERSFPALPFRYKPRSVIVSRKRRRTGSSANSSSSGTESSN

[6] = target: T6, GST-Aq-NF-kB (Amphimedon queenslandica, UniProt A9Y5G7 2-389)
T6 sequence: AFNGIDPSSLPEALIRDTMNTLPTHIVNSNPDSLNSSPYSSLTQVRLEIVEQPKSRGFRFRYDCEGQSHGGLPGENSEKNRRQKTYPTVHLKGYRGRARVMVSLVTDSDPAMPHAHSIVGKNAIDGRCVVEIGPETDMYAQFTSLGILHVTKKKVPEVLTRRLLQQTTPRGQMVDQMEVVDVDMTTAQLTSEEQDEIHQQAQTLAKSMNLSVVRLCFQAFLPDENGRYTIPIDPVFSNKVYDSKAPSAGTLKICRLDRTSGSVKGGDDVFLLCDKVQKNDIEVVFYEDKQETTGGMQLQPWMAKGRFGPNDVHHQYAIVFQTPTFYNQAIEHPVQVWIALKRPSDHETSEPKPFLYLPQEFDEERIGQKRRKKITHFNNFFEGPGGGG

[7] = target: GST-Hu-p50 (Homo sapiens, UniProt P19838 7-356)
Chain of GST-Hu-p50 (P19838 7-356): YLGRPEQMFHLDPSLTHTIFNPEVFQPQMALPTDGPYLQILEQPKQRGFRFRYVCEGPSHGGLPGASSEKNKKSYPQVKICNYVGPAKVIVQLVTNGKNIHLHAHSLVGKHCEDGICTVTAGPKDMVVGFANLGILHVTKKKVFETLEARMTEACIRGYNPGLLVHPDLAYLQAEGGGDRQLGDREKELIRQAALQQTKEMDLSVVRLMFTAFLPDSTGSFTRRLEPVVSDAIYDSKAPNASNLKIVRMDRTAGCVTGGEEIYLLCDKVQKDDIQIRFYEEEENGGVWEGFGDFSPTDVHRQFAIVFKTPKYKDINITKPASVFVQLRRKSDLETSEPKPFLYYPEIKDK

Sequence | binding signal [1] [z-score] | binding signal [2] [z-score] | binding signal [3] [z-score] | binding signal [4] [z-score] | binding signal [5] [z-score] | binding signal [6] [z-score] | binding signal [7] [z-score]
CCGATTAACATCAAGATTTTCCCTGATGTTAATCGGGTCTTGATTCGCTTGACGCTGCTG | 4.58 | 6.22 | 7.42 | 5.04 | 1.5 | 5.78 | 4.29
CCGATTAACATCAGGGGGTAAGATGATGTTAATCGGGTCTTGATTCGCTTGACGCTGCTG | 3.96 | 3.13 | 3.97 | 5.47 | 1.62 | 3.34 | 3.07
CCGATTAACATCAAGTCTCCCCCTGATGTTAATCGGGTCTTGATTCGCTTGACGCTGCTG | 6.67 | 5.33 | 7.25 | 8.63 | 2.82 | 4.5 | 5.75
CCGATTAACATCAGGGAAAAATATGATGTTAATCGGGTCTTGATTCGCTTGACGCTGCTG | 3.68 | 5.51 | 7.16 | 5.79 | 2.03 | 5.19 | 4.2
CCGATTAACATCAGGCCTTTCCCTGATGTTAATCGGGTCTTGATTCGCTTGACGCTGCTG | 2.77 | 4.72 | 2.62 | 1.36 | 5.87 | 6.74 | 3.53
CCGATTAACATCAGGGGGGAAACTGATGTTAATCGGGTCTTGATTCGCTTGACGCTGCTG | 7.64 | 7.15 | 8.2 | 11.1 | 5.47 | 5.87 | 6.97
CCGATTAACATCAAGGGGGTACCTGATGTTAATCGGGTCTTGATTCGCTTGACGCTGCTG | 5.62 | 3.48 | 4.15 | 2.65 | 3.15 | 3.5 | 3.89
CCGATTAACATCATGAATTCCCATGATGTTAATCGGGTCTTGATTCGCTTGACGCTGCTG | 1.57 | 3.03 | 3.14 | 2.17 | 3.29 | 2.61 | 2.73
CCGATTAACATCACACTTTCCCCTGATGTTAATCGGGTCTTGATTCGCTTGACGCTGCTG | 6.32 | 6.92 | 8.7 | 7.06 | 2.75 | 4.81 | 5.3
CCGATTAACATCAATTTCCCCCGTGATGTTAATCGGGTCTTGATTCGCTTGACGCTGCTG | 7.85 | 6.59 | 8.85 | 12.3 | 5.65 | 6.15 | 6.52
CCGATTAACATCAGGGGAAACACTGATGTTAATCGGGTCTTGATTCGCTTGACGCTGCTG | 6.4 | 8.15 | 9.65 | 7.63 | 9.02 | 7 | 6.08
CCGATTAACATCACTGTTTCCCCTGATGTTAATCGGGTCTTGATTCGCTTGACGCTGCTG | 5.28 | 7.06 | 9.29 | 7.92 | 2.5 | 4.25 | 4.88
CCGATTAACATCAGGGGAGTTTATGATGTTAATCGGGTCTTGATTCGCTTGACGCTGCTG | 8.25 | 6.72 | 7.68 | 4.75 | 6.12 | 6.08 | 5.95
CCGATTAACATCAGGGGAGGGACTGATGTTAATCGGGTCTTGATTCGCTTGACGCTGCTG | 4.36 | 4.69 | 4.55 | 2.92 | 3.83 | 5.21 | 3.82
CCGATTAACATCAATGTTCCCCCTGATGTTAATCGGGTCTTGATTCGCTTGACGCTGCTG | 6.95 | 6.49 | 7.58 | 11 | 5.32 | 6.17 | 5.74
CCGATTAACATCAGGAGCCCCCCTGATGTTAATCGGGTCTTGATTCGCTTGACGCTGCTG | 5.02 | 3.27 | 2.66 | 2.66 | 6.02 | 5.04 | 4.41
CCGATTAACATCACGAATTTCCCTGATGTTAATCGGGTCTTGATTCGCTTGACGCTGCTG | 4.28 | 5.72 | 6.67 | 4.33 | 2.13 | 5.22 | 4.46
CCGATTAACATCAGAATATCCCCTGATGTTAATCGGGTCTTGATTCGCTTGACGCTGCTG | 7.8 | 7.86 | 8.08 | 3.97 | 6.49 | 5.85 | 5.75
CCGATTAACATCAAATTTCCCGGTGATGTTAATCGGGTCTTGATTCGCTTGACGCTGCTG | 4.14 | 4.99 | 4.8 | 6.34 | 3.56 | 4.88 | 4.39
CCGATTAACATCAGAAAGTCCCCTGATGTTAATCGGGTCTTGATTCGCTTGACGCTGCTG | 8.98 | 9.38 | 8.58 | 3.84 | 9.11 | 7.8 | 7.42
CCGATTAACATCAGGGGGATTCATGATGTTAATCGGGTCTTGATTCGCTTGACGCTGCTG | 8.54 | 7.43 | 8.48 | 5.63 | 7.41 | 6.1 | 7.07
CCGATTAACATCAGGGAATCACCTGATGTTAATCGGGTCTTGATTCGCTTGACGCTGCTG | 6.2 | 6.62 | 6.17 | 2.45 | 10.3 | 6.99 | 5.35
CCGATTAACATCACACAATCCCCTGATGTTAATCGGGTCTTGATTCGCTTGACGCTGCTG | 6.64 | 6.65 | 8.71 | 2.94 | 3.98 | 4.86 | 5.87
CCGATTAACATCAGACTTCCCCCTGATGTTAATCGGGTCTTGATTCGCTTGACGCTGCTG | 7.28 | 7.38 | 7.81 | 7.84 | 7.18 | 6.8 | 6.2
